FMDV inh: foot and mouth disease virus antiviral activity; FMDV antiviral cell-based qHTS; Potency, µM (highest dose often 57.9 µM), without a hit: top-dose activity change, negative = inhibition, most hits filed as inhibitors; actives 1.2% (n = 410,000); AID 1159524; calls by dose curve; tested in HEK293T cells; further: read-out not given here; potency means the concentration at half of the fitted maximal effect; nearly all actives have a fitted effect of over 45% in size
HCMV antiviral: blocks human cytomegalovirus replication; activity change, negative = inhibition, % at 57.5 µM; actives 4.5% (n = 410,000); AID 1259415; HFF cells, HCMV-luciferase reporter, 72 h; active compounds read low; in the data active means activity change below about -60%; inconclusive means no clear call, values can overlap the other calls; inactive means above about -39%
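Inhibition of viral replication was scored as loss of reporter luminescence in HFFs infected with HCMV-luciferase (MOI 1 PFU/cell) for 72 h; compounds tested at 2 doses, normalized to buffer and Salinomycin controls.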
HCV inh: blocks hepatitis C virus; AID 651820; Huh7.5.1 HCVcc-Cre infection, luciferase reporter, 44 h; actives 3.4% (n = 340,000); Potency, µM (series often up to 41.8 µM), for inactives: top-dose activity change, negative = inhibition, hits mostly inhibitors; further: potency means the concentration at half of the fitted maximal effect
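Cells seeded at 1,000/well and cultured 4 h, then compounds added followed by HCVcc-Cre virus (~0.5 moi). After 44 h further culture, luciferase substrate was added, plates held 15 min at room temperature, and luminescence read for 15 sec.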
AmpC no deterg: blocks E. coli AmpC beta-lactamase in detergent-free assay | P00811 | AmpC nitrocefin hydrolysis, absorbance 480 nm, 0.0001% Triton | Potency, µM (titrated, usually from 57.1 µM), for the others: at the top dose activity change, negative = inhibition, most hits filed as inhibitors | actives 0.52% (n = 330,000) | AID 485341;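 further: potency means the concentration at half of the fitted maximal effect; plate controls were no compound for no effect and no enzyme for full effect; nearly all actives have a fitted effect of over 20% in size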
Target sequence (P00811 whole entry, looked up): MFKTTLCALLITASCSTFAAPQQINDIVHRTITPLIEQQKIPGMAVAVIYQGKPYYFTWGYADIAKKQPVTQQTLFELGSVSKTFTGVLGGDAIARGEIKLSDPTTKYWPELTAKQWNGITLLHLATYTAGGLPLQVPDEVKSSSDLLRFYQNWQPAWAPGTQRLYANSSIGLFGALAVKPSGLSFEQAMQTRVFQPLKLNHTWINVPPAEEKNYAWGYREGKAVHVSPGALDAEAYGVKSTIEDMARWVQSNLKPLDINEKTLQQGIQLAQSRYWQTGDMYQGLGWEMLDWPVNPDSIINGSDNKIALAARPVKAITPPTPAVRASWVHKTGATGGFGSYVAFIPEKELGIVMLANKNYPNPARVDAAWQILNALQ
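AmpC (5.3 nM in the dispensed reagent) in 20 mM phosphate pH 7.0 with 0.01% (detergent screen) or 0.0001% Triton X-100 was preincubated with compounds for 15 min at room temperature. Nitrocefin was then added from an 800 uM solution, and hydrolysis was followed at 480 nm.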
AmpC inh detg: AmpC beta-lactamase inhibition with detergent present. Potency, µM (doses to about 114 µM), for inactives: at the highest dose activity change, negative = inhibition, usual class: inhibitors. actives 0.041% (n = 370,000). P00811. AmpC hydrolysis of nitrocefin, absorbance 480 nm, 0.01% Triton;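 further: potency means the concentration at half of the fitted maximal effect; 0% = no-compound wells and -100% = no-enzyme wells; nearly all actives have a fitted effect of over 25% in size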
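AmpC (5.3 nM in the dispensed reagent) in 20 mM phosphate pH 7.0 with 0.01% (detergent screen) or 0.0001% Triton X-100 was preincubated with compounds for 15 min at room temperature. Nitrocefin was then added from an 800 uM solution, and hydrolysis was followed at 480 nm.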
Starred values were filed as active, the others as inactive; [ ] = another dose, or the depositor's remark. The list is not random: actives were taken first. Their share in the collection is about 7.3%. Unless noted, the call rests on the fitted dose curve; in most records, active means well fitted curve in the direction sought with a large enough effect; inconclusive means small, poorly fitted or top-dose-only effect, or another doubt; inactive means no such curve, though single readings can be large; an effect the other way counts as inactive or inconclusive. Unless noted, on the % scale 0 is the no-effect control and ±100 the full control effect.

`Cc1cccc(-c2nc(N3CCN(c4ccc(F)cc4)CC3)c3ccccc3n2)c1` gave FMDV inh 0.0%, HCMV antiviral 12.5 and AmpC inh detg 15.1%.
`CCOC(=O)C1(CCCc2ccccc2)CCN(Cc2cn(CC)nc2C)CC1` gave FMDV inh inconclusive, HCMV antiviral inconclusive, HCV inh 11.2µM*, AmpC no deterg 95.0% and AmpC inh detg 0.9%.
For CC(C)Nc1nc(-c2cccnc2)nc(-c2ccccc2)c1C#N the results were FMDV inh inconclusive, HCV inh inconclusive, AmpC no deterg -9.3% and AmpC inh detg -11.6%.
CCCc1oc2ccc(NS(=O)(=O)c3ccc(OC)cc3)cc2c1C(=O)OCC was read as FMDV inh 23.2%, HCMV antiviral -82.8* and AmpC inh detg -0.2%.
`CCc1cc(CNC(=O)c2ccc3nc(Cc4ccc(OC)c(OC)c4)oc3c2)on1` gave FMDV inh -21.1%, HCMV antiviral -14.6, HCV inh 4.47µM*, AmpC no deterg 88.1% and AmpC inh detg -8.9%.
For COc1ccc(C(=O)C(CCC(CNC(C)(C)C)C(=O)c2ccc(OC)cc2)CNC(C)(C)C)cc1 (stereo unspecified) the results were FMDV inh inconclusive, HCMV antiviral -98.2*, HCV inh inconclusive, AmpC no deterg -20.4% and AmpC inh detg -14.5%.
`COc1ccc(NC(=O)COc2cc(O)c3c(c2)OC(C)(C)CC3=O)cc1` gave FMDV inh 0.0%, HCMV antiviral -15.8, HCV inh 2.82µM*, AmpC no deterg -50.3% and AmpC inh detg inconclusive.
COc1ccc(OC)c(-c2cc(C(=O)N/N=C/c3ccc(F)cc3)c3ccccc3n2)c1 was read as FMDV inh -12.6%, HCMV antiviral 0.1 and HCV inh 1.3%.
Cc1ccsc1CN1CCc2nc(Nc3ccccc3)ncc2C1 was read as FMDV inh 26.3%, HCMV antiviral 55.4 and AmpC inh detg -4.6%.
For CN(C)c1cccc(CNc2nccc3[nH]c(-c4ccc(F)c(F)c4)nc23)c1 the results were HCMV antiviral 0.2.
Screening O=C(/C=C/c1ccccc1)NC(=S)NNC(=O)c1cccnc1 returned FMDV inh 5.0%, HCMV antiviral 29.9, HCV inh 3.1%, AmpC no deterg -18.9% and AmpC inh detg -11.6%.
Screening Cc1oc(-c2ccccc2NC(=O)c2ccccc2)nc1CNC(=O)c1c(-c2ccccc2)noc1C returned FMDV inh 3.2%.
For CCN(c1ccc(Cl)cc1)S(=O)(=O)c1nnc(NC(=O)C2CCCCC2)s1 the results were FMDV inh -18.3%, HCMV antiviral -63.9* and AmpC inh detg 19.7%.
O=C(OCCc1cc2ccccc2c(=O)o1)c1ccccc1C(F)(F)F was read as FMDV inh -27.3%, HCMV antiviral -3.5, HCV inh 22.4µM*, AmpC no deterg -5.3% and AmpC inh detg 0.6%.
`O=C1C(Cl)=C(N2CCCCC2)C(=O)C(Cl)=C1c1cnc(N2CCCCC2)s1` gave FMDV inh -2.5%, HCV inh inconclusive, AmpC no deterg -51.8% and AmpC inh detg -6.7%.
C=CCNc1nc(-c2sc(NC(=O)C(C)(C)C)nc2C)c(-n2cc(-c3ccccc3)nn2)s1 was read as FMDV inh -21.9% and HCMV antiviral -38.4.
Screening CCOC(=O)c1c(C)oc2ncnc(N3CCN(c4ccccc4)CC3)c12 returned FMDV inh 28.2µM*, HCMV antiviral -23.7 and AmpC inh detg 2.5%.
`O=C(CSc1nnc(Nc2ccccc2)s1)NC1CCCC1` gave FMDV inh -2.2%, HCMV antiviral -6.9, HCV inh -3.4% and AmpC no deterg -20.8%.
CC(C)CCOc1ccc(C(=O)N2CCN(c3ncccn3)CC2)cc1 was read as FMDV inh -17.2%, HCMV antiviral 29.8, HCV inh -4.8%, AmpC no deterg 72.1% and AmpC inh detg 1.1%.
Screening CCOC(=O)c1cnc2ccc(C)cc2c1Nc1ccc(N(CC)CC)cc1 returned FMDV inh 0.0%, HCMV antiviral -106.2* and AmpC inh detg 17.8%.
For O=C(Nc1ccc2c(c1)OCCO2)C(C1CC1)N1CCN(c2ccc(F)cc2)CC1 (stereo unspecified) the results were FMDV inh 0.5% and HCMV antiviral 10.3.
`CCN(CC)CCn1c(NCc2ccc(OC)cc2)nc2ccccc21` gave FMDV inh -20.1%, HCMV antiviral -100.3*, HCV inh inconclusive and AmpC inh detg -2.7%.
O=C(NCCS(=O)(=O)N1CCN(c2ccccc2)CC1)C1CC1 was read as FMDV inh -3.2%, HCMV antiviral -17.1, HCV inh 0.9%[8.37 µM], AmpC no deterg 3.4% and AmpC inh detg -17.4%.
Cc1ccccc1Cc1c(C)nc2nc(SCC(=O)NCCCN3CCCC3)nn2c1C was read as FMDV inh -0.7%, HCMV antiviral -25.2, HCV inh inconclusive, AmpC no deterg 102.9% and AmpC inh detg -8.2%.
Screening CN(C)c1cc[n+](CC(=O)Nc2c(Cl)cc(Cl)cc2Cl)cc1 returned FMDV inh -9.4%, HCMV antiviral -67.5*, HCV inh -3.2%, AmpC no deterg -8.1% and AmpC inh detg -3.2%.
`Cc1c2ccccc2nc2c(F)c(NCCO)c(F)c(F)c12` gave FMDV inh 44.2%, HCMV antiviral 64.0, HCV inh inconclusive, AmpC no deterg 50.8% and AmpC inh detg inconclusive.
Screening C[C@H]1NC(=O)[C@@]2(C)[C@H](c3ccccc3)[C@H]3COc4ccccc4[C@@H]3N2C1=O returned FMDV inh -10.9%, HCMV antiviral -8.3, HCV inh -3.1% and AmpC no deterg -6.0%.
For Cc1cc(C(=O)CSc2nnc(-c3cccc(F)c3)n2N)c(C)n1Cc1ccc2c(c1)OCO2 the results were FMDV inh inconclusive, HCMV antiviral -83.5*, HCV inh 12.6µM*, AmpC no deterg -13.4% and AmpC inh detg -5.1%.
`CC1=C(C(=O)OCc2ccc3c(c2)OCO3)C(c2ccccc2)NC(=O)N1` (stereo unspecified) gave HCMV antiviral -91.8*, HCV inh inconclusive, AmpC no deterg -24.5% and AmpC inh detg -6.9%.
`O=C(O)c1ccc(C[n+]2c(-c3ccccc3)csc2Nc2ccccc2)cc1` gave FMDV inh -26.4%, HCMV antiviral 1.3, HCV inh 12.5%, AmpC no deterg -15.2% and AmpC inh detg -7.6%.
